This test addresses Fibrinogen beta chain (Homo sapiens) (UniProt P02675). Nature of the test: DD(E) binders in alternate-peptide displacement assay, confirmation, counter-screen for fibrin DD(E)-Tn6 binding project, biochemical, fluorescence polarization, human fibrin (AID 720621).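 Also: 0% = median of compound wells and 100% = wells with Aha-Tn7 blocking peptide.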 To be noted: TRITC-Tn6 fluorescence polarization displacement, at 8.3 µM, stronger effect = higher value. (In general: A counterscreen serves to expose hits that act by an unwanted route or on another target.)

Data on two compounds can be found in PubChem BioAssay AID720621 (The Scripps Research Institute Molecular Screening Center, 2013).

Structures are written as SMILES. This is one part of the list. Unmarked numbers belong to inactive results.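 The calls were made as follows: active = inhibition above the mean of test compounds lying between the control limits plus 3 SD of those (cut at about 14% in these data); inactive = the rest.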

Chain of Fibrinogen beta chain (Homo sapiens) (P02675 whole entry, looked up): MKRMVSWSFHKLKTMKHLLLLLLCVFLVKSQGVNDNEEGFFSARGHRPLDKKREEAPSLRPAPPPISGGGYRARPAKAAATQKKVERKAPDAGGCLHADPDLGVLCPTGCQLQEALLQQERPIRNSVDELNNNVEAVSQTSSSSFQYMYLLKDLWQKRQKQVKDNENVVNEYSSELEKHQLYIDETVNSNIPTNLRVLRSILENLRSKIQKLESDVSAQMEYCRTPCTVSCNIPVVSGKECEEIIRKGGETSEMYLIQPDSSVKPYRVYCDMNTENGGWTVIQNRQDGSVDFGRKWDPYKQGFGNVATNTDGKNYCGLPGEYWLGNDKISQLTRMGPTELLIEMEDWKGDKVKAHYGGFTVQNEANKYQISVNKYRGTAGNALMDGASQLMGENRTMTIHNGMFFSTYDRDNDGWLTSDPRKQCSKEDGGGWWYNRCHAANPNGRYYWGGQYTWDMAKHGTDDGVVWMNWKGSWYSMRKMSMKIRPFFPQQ

One may read the inhibition as the change of the read-out against control, counted positive when it falls. For `Cc1cc(N2CCNC[C@@H]2C)ccc1N1CC[C@H](O)C1`, the inhibition was 2.02%. The same measure for `COc1ccc2c(c1O)-c1cccc3c1[C@@H](C2)N(C)CC3`: -6.45%.
